Key:
Assay in all cases: log2 ratio of Biotin-Ahx-Ub-VS probe labelling (fragment/DMSO); higher = less target engagement (more negative = stronger competition), active = hit call of the paper (q ≤ 0.05, log2 ratio ≤ -1)
Settings in all cases: compound concentration: 200 uM; treatment time: 3 h
[1] = target: T1, USP19 (UniProt O94966)
T1 sequence (whole entry): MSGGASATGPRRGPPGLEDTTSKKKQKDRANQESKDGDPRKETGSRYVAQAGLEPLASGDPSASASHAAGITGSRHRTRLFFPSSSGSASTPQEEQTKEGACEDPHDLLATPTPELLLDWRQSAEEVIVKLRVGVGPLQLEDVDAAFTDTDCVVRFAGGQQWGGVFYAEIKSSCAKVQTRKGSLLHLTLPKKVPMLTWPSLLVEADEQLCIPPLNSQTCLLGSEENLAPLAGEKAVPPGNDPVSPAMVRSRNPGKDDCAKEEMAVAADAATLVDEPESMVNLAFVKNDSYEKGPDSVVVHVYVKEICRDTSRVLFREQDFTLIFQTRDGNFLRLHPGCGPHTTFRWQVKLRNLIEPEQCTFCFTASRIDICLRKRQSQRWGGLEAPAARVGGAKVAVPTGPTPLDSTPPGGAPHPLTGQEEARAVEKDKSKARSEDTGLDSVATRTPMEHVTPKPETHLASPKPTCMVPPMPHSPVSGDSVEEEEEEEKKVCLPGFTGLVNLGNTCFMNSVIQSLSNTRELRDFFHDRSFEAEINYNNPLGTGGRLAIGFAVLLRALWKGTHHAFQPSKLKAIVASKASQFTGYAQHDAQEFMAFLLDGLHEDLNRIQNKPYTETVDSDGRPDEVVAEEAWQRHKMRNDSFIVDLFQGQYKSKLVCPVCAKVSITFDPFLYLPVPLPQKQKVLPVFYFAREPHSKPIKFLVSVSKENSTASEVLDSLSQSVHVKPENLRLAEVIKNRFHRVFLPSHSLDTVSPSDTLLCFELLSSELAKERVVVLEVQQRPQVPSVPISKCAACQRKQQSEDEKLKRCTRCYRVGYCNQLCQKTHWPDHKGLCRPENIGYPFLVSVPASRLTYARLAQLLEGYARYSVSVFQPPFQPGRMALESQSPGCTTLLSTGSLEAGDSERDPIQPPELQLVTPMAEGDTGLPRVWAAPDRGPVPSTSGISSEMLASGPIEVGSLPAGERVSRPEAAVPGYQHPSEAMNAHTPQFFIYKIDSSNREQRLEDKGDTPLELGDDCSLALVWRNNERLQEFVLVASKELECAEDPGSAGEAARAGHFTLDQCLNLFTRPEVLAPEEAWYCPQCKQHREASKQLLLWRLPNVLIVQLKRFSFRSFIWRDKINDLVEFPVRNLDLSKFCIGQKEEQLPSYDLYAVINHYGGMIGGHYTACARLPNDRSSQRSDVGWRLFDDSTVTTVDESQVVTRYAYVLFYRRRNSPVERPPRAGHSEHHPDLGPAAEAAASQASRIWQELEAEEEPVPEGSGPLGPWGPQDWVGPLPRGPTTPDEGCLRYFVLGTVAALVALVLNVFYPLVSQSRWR
Summary of the method: (§1)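 HEK293T lysate (495 µg per sample, in Tris/CHAPS/IGEPAL buffer with protease inhibitors) was exposed in triplicate for 3 h to fragment at 200 µM or to vehicle, then to Biotin-Ahx-Ub-VS at 0.5 µM final for 1 h. Labelled DUBs were enriched on NeutrAvidin, digested with LysC and trypsin, and analysed by diaPASEF LC-MS/MS. Spectronaut label-free quantities were normalised to the global median, and values are average log2 ratios of fragment over vehicle from an unpaired t-test. Only proteins with ≥2 unique peptides were used.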

[2] = target: T2, USP22 (UniProt Q9UPT9)
T2 sequence (whole entry): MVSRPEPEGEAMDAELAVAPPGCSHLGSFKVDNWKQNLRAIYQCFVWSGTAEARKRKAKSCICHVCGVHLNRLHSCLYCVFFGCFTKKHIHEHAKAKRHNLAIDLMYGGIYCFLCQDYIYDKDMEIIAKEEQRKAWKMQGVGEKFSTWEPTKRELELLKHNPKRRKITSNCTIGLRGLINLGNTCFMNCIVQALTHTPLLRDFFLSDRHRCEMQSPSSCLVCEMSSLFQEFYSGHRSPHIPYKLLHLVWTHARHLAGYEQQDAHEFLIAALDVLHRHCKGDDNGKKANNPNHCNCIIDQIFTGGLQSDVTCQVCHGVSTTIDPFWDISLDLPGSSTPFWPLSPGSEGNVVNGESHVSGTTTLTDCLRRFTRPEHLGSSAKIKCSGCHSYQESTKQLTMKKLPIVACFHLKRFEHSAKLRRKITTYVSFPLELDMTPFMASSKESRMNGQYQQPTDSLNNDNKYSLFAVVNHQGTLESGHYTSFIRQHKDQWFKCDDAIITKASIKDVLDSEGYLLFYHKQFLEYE
Summary of the method: as §1

[3] = target: USP24 (UniProt Q9UPU5)
Sequence of USP24 (Q9UPU5 whole entry): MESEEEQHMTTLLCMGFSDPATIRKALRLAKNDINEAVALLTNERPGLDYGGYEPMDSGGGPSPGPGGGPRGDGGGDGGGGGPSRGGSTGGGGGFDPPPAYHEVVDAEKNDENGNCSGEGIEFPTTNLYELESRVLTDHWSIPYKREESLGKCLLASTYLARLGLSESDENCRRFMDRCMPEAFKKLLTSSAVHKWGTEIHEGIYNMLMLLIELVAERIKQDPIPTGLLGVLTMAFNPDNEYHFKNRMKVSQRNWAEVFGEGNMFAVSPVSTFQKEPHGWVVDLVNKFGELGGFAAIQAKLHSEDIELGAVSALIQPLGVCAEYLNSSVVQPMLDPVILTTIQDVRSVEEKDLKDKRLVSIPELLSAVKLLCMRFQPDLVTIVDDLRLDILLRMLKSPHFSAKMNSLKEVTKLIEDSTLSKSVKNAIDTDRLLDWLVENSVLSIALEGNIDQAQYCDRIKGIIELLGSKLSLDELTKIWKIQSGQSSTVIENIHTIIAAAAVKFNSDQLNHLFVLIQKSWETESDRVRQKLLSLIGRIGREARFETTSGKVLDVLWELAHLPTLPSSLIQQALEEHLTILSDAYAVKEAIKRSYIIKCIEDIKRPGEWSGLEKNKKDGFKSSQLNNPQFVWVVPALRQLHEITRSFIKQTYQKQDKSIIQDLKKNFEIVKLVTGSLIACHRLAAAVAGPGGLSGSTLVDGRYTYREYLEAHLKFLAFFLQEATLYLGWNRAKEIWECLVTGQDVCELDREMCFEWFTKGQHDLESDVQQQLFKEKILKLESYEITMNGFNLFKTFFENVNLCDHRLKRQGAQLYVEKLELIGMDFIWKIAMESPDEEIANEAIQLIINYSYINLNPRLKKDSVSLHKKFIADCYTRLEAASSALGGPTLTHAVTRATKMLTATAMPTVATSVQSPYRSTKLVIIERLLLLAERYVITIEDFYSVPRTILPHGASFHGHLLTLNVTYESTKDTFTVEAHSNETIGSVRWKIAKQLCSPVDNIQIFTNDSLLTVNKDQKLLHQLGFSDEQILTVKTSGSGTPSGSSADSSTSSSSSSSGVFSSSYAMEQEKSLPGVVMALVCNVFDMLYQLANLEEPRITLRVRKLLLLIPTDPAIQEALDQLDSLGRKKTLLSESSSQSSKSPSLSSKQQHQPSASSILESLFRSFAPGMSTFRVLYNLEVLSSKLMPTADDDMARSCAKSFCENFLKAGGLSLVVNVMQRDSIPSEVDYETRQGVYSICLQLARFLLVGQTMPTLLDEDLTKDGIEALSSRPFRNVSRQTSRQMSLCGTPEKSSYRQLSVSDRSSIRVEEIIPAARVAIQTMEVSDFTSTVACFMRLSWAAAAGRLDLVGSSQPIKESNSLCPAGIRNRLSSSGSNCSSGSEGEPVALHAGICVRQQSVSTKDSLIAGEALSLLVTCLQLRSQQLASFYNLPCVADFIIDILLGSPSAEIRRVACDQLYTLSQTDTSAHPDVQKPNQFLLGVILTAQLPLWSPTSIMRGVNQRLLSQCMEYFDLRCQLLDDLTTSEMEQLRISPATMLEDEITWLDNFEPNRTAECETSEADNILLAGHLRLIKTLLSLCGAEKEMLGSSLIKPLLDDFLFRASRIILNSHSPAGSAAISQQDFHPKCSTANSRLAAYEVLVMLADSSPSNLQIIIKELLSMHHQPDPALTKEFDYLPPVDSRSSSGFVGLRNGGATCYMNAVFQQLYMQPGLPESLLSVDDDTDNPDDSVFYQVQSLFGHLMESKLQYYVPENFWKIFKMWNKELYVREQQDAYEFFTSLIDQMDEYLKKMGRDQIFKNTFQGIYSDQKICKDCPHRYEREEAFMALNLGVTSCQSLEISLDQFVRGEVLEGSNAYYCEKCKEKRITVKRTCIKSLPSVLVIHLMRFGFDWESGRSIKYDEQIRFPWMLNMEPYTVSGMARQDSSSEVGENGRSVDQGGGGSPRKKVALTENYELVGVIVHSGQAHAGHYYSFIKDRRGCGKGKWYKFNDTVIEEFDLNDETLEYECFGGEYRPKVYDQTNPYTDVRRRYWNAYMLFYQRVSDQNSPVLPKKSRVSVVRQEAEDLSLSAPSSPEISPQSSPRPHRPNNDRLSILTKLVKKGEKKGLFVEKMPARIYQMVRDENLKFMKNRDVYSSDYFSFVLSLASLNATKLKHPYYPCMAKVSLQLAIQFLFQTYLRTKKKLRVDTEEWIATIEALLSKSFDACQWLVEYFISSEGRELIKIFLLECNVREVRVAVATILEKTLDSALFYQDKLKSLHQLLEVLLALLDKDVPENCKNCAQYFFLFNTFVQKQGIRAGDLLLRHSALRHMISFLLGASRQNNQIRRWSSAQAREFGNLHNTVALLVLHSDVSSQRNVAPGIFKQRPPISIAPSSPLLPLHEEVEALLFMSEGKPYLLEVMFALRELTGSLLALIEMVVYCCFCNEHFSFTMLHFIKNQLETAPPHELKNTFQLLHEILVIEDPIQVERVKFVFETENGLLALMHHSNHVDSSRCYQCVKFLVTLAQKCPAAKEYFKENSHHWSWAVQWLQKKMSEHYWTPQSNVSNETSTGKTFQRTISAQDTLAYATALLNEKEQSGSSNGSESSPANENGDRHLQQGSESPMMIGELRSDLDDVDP
Summary of the method: as §1

[4] = target: T3, USP25 (UniProt Q9UHP3)
T3 sequence (whole entry): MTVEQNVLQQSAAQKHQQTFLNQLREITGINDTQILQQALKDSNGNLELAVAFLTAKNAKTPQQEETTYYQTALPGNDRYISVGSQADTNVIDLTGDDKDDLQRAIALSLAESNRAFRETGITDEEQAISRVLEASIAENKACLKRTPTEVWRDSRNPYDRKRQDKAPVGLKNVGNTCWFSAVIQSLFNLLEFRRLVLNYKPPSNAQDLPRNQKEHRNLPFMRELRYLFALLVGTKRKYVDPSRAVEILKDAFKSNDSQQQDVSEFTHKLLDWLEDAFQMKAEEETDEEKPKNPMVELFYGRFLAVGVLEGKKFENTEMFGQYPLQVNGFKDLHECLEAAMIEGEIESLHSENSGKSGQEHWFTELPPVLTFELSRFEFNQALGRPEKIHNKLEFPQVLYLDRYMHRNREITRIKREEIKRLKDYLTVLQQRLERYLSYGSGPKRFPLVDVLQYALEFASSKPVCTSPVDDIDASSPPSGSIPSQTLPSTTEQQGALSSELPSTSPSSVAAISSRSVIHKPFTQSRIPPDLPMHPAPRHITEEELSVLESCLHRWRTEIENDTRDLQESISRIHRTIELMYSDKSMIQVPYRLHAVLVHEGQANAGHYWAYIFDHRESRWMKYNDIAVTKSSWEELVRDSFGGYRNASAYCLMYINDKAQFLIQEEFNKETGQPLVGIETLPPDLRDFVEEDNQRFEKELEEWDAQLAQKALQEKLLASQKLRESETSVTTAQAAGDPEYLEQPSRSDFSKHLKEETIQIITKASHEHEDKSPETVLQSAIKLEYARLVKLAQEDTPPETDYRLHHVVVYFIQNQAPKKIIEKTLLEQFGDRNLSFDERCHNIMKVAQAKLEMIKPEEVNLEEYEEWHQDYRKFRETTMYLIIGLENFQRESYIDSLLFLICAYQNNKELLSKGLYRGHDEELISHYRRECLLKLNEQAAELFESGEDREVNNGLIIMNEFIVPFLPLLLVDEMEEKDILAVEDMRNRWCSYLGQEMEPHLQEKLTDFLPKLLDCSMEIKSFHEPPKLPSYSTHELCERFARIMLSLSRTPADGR
Summary of the method: as §1

[5] = target: T4, USP28 (UniProt Q96RU2)
T4 sequence (whole entry): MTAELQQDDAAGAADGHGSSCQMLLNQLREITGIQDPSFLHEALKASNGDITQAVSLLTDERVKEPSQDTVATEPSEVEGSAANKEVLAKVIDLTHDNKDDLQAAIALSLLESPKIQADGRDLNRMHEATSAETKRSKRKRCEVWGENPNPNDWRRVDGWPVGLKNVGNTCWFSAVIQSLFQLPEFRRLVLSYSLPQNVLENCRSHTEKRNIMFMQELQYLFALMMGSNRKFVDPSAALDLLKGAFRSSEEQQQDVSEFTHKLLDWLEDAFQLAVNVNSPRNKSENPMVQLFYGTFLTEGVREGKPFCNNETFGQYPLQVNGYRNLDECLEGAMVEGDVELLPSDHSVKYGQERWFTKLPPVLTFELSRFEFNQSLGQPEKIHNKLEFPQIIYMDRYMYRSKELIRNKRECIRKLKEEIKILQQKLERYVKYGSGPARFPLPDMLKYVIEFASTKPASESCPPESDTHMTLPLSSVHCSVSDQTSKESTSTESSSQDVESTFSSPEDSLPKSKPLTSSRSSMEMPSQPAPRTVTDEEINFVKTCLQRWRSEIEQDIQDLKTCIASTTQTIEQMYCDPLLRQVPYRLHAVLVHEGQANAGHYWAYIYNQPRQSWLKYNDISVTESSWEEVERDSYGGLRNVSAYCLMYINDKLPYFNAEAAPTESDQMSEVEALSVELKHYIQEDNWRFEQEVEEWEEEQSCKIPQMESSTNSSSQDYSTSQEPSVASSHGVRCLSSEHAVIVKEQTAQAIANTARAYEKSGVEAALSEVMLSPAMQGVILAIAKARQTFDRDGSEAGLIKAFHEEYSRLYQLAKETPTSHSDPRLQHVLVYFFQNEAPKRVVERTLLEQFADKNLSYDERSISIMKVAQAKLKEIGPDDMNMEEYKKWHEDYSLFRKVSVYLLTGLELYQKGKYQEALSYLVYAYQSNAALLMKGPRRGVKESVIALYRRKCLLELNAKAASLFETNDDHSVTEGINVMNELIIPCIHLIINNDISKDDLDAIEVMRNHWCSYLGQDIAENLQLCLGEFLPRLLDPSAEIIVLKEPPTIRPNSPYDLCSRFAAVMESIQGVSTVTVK
Summary of the method: as §1

Measured: log2 ratio of Biotin-Ahx-Ub-VS probe labelling

CC(NC(=O)CCl)c1noc(Cc2ccccc2)n1 (stereo not given)
inactive: [1] -0.307 | [2] -0.322 | [3] -0.498 | [4] -0.593 | [5] -0.789

Source: the supplement of paper PMC11732987, “Enantioselective OTUD7B fragment discovery through chemoproteomics screening and high-throughput optimisation” (Communications Chemistry, 2025)
